# Structures can show the parent of a compound that is named as a salt. ± gives the standard deviation or the standard deviation of the averaged measurements.
# Columns and labels:
# Details in all cases: 25 µM; exposure: 24-48 hpf
# [1] = system: Danio rerio Tg(wt1b:EGFP) embryo, pronephros; assay: glomerular separation, fold change vs DMSO control; higher = glomeruli further apart (abnormal)
# Summary of the method: (§1)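 Features are reported as fold changes against the mean of same-day DMSO-treated embryos. Before that, values more than 2 SD away from the feature mean were excluded. The embryos, dechorionated Tg(wt1b:EGFP) zebrafish, had been exposed from 24 to 48 hpf at 28.5°C to 25 μM compound in 0.5% DMSO in HEPES-buffered E3 with 0.003% PTU, and distances and angles came from 16 manually set points on maximum projections of dorsal pronephros images in Fiji.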
# [2] = system: Danio rerio Tg(wt1b:EGFP) embryo, pronephros; assay: glomerular width (mean of left and right), fold change vs DMSO control; higher = wider glomerulus
# Summary of the method: as §1
# [3] = system: Danio rerio Tg(wt1b:EGFP) embryo, pronephros; assay: fraction of imaged embryos annotated as normal kidney; higher = less nephrotoxic; extreme values may be limits of the assay
# Summary of the method: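 The value given is the share of embryos in each treatment scored as having a normal kidney. To obtain it, dechorionated Tg(wt1b:EGFP) zebrafish embryos were treated from 24 to 48 hpf at 28.5°C with 25 μM compound in 0.5% DMSO, in 5 mM HEPES-buffered E3 with 0.003% PTU. Pronephroi were imaged by widefield fluorescence (470 nm, 10 z-slices), and every embryo was annotated by hand from maximum projections.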
# [4] = system: Danio rerio Tg(wt1b:EGFP) embryo, pronephros; assay: pronephric angle neck segment to proximal convoluted tubule (mean of left and right), fold change vs DMSO control; higher = larger pronephric angle
# Summary of the method: as §1
Structure (SMILES),glomerular separation [1],glomerular width [2],fraction of imaged embryos annotated as normal kidney [3],pronephric angle neck segment [4]
Cc1ccc(NC(=O)c2ccc(CN3CCN(C)CC3)cc2)cc1Nc1nccc(-c2cccnc2)n1 [Imatinib],1.09 ± 0.42,0.9892 ± 0.0063,1,1.01 ± 0.018
C=CCOc1ccccc1OCC(O)CNC(C)C (configuration not stated) [Oxprenolol hydrochloride],0.751 ± 0.34,1.002 ± 0.0059,0.75,1.0054 ± 0.00047
CCC[C@H](N[C@@H](C)C(=O)N1[C@H](C(=O)O)C[C@@H]2CCCC[C@@H]21)C(=O)OCC [Perindopril],0.827 ± 0.34,1.09 ± 0.028,0.917,0.98 ± 0.026
CN1CCN(c2c(F)cc3c(=O)c(C(=O)O)cn4c3c2SCC4)CC1 [Rufloxacin],0.835 ± 0.21,0.9236 ± 0.0089,1,0.986 ± 0.027
CN(C(=O)C(Cl)Cl)c1ccc(OC(=O)c2ccco2)cc1 [Diloxanide furoate],2.17 ± 1,0.777 ± 0.037,0.25,1.25 ± 0.081
Cc1c(Nc2ncccc2C(=O)O)cccc1C(F)(F)F [Flunixin meglumine],6.16 ± 1.6,0.491 ± 0.031,0,1.9787 ± 0.0013
O=C1CC2(CCCC2)CC(=O)N1CCCCN1CCN(c2ncccn2)CC1 [Buspirone hydrochloride],0.901 ± 0.35,1.02 ± 0.022,0.75,1.01 ± 0.034
O=C(c1ccc(F)cc1)C1CCN(CCn2c(=O)[nH]c3ccccc3c2=O)CC1 [Ketanserin tartrate hydrate],0.846 ± 0.25,0.939 ± 0.021,0.833,1.03 ± 0.046
O=C(CCCN1CCC(O)(c2ccc(Cl)cc2)CC1)c1ccc(F)cc1 [Haloperidol],1.19 ± 0.53,0.918 ± 0.086,0.833,0.974 ± 0.046
Nc1ccc(S(=O)(=O)NC(=O)c2ccccc2)cc1 [Sulfabenzamide],1.2 ± 0.49,0.98 ± 0.04,0.667,1.09 ± 0.0044
CC(C)(C)NCC(O)COc1cccc2c1CC(O)C(O)C2 (configuration not stated) [Nadolol],0.664 ± 0.2,1.03 ± 0.12,0.833,0.908 ± 0.02
CC(C)[C@H]1CC[C@H](C(=O)N[C@H](Cc2ccccc2)C(=O)O)CC1 [Nateglinide],0.985 ± 0.37,1.04 ± 0.024,1,1.08 ± 0.024
O=c1[nH]c(=O)n([C@H]2C[C@H](O)[C@@H](CO)O2)cc1I [Idoxuridine],1.12 ± 0.42,1.05 ± 0.017,0.667,1.05 ± 0.073
CN(C)[C@@H]1C(O)=C(C(N)=O)C(=O)[C@@]2(O)C(O)=C3C(=O)c4c(O)cccc4[C@@](C)(O)[C@H]3[C@H](O)[C@@H]12 [Oxytetracycline dihydrate],1.22 ± 0.44,0.955 ± 0.036,0.909,0.9153 ± 0.0078
COC(=O)CCc1ccc(OCC(O)CNC(C)C)cc1 (configuration not stated) [Esmolol hydrochloride],0.66 ± 0.2,1.15 ± 0.035,0.75,0.986 ± 0.013
CN1CCN(C2=Nc3ccccc3Oc3ccc(Cl)cc32)CC1 [Loxapine succinate],1.15 ± 0.43,0.974 ± 0.014,0.75,1.06 ± 0.013
CC1(C)O[C@@H]2C[C@H]3[C@@H]4CCC5=CC(=O)C=C[C@]5(C)[C@H]4[C@@H](O)C[C@]3(C)[C@]2(C(=O)CO)O1 [Desonide],1.63 ± 0.49,1.33 ± 0.024,0.167,1.04 ± 0.13
CCN(CC)CCCC(C)Nc1ccnc2cc(Cl)ccc12 (configuration not stated) [Chloroquine diphosphate],1.16 ± 0.51,0.959 ± 0.049,1,0.991 ± 0.019
C[C@H]1O[C@@H](O[C@H]2[C@@H](O)C[C@H](O[C@H]3[C@@H](O)C[C@H](O[C@H]4CC[C@@]5(C)[C@H](CC[C@@H]6[C@@H]5C[C@@H](O)[C@]5(C)[C@@H](C7=CC(=O)OC7)CC[C@]65O)C4)O[C@@H]3C)O[C@@H]2C)C[C@H](O)[C@@H]1O [Digoxin],1.43 ± 0.52,1.08 ± 0.023,0.75,0.9342 ± 0.0075

Structure (SMILES),glomerular separation [1],glomerular width [2],fraction of imaged embryos annotated as normal kidney [3],pronephric angle neck segment [4]
Cn1c(=O)c2[nH]cnc2n(C)c1=O [Aminophylline],0.664 ± 0.15,0.992 ± 0.021,1,0.871 ± 0.011
CN1Cc2c(N)cccc2C(c2ccccc2)C1 (configuration not stated) [Nomifensine maleate],0.973 ± 0.34,1.04 ± 0.051,1,1.01 ± 0.065
CCSc1ccc2c(c1)N(CCCN1CCN(C)CC1)c1ccccc1S2 [Thiethylperazine dimalate],0.677 ± 0.22,1.054 ± 0.0092,0.833,0.9766 ± 0.0079
C=CCSCC1Nc2cc(Cl)c(S(N)(=O)=O)cc2S(=O)(=O)N1 (configuration not stated) [Althiazide],1.08 ± 0.28,0.962 ± 0.12,0.5,1.09 ± 0.083
CCCCC(C)(O)C/C=C/[C@H]1[C@H](O)CC(=O)[C@@H]1CCCCCCC(=O)OC (mixture of isomers) [Misoprostol],0.763 ± 0.35,0.959 ± 0.024,1,0.985 ± 0.04
CN1[C@@H]2CC[C@H]1C[C@@H](OC(c1ccccc1)c1ccccc1)C2 [Benztropine mesylate],0.821 ± 0.18,1 ± 0.025,0.833,1.04 ± 0.011
CN1CCC(=C2c3ccccc3Sc3ccccc32)CC1 [Pimethixene maleate],1.32 ± 0.41,1.01 ± 0.021,0.917,1.062 ± 0.0083
O=C1CCc2ccc(OCCCCN3CCN(c4cccc(Cl)c4Cl)CC3)cc2N1 [Aripiprazole],0.976 ± 0.16,0.888 ± 0.06,1,1.08 ± 0.033
Cc1cccc(CN2CCN(C(c3ccccc3)c3ccc(Cl)cc3)CC2)c1 (configuration not stated) [Meclozine dihydrochloride],1.25 ± 0.33,0.93 ± 0.015,0.417,1.03 ± 0.073
COc1cc(C(=O)NC2CCCNC2)cc(OC)c1OC (configuration not stated) [Troxipide],1.14 ± 0.54,0.976 ± 0.011,0.917,0.953 ± 0.027
C[N+]1(C)CCC(=C(c2ccccc2)c2ccccc2)CC1 [Diphemanil methylsulfate],1.35 ± 0.53,0.992 ± 0.041,0.75,1.02 ± 0.033
CNNCc1ccc(C(=O)NC(C)C)cc1 [Procarbazine hydrochloride],1.02 ± 0.24,0.973 ± 0.017,1,1.084 ± 0.0049
CC1(C)S[C@@H]2[C@H](NC(=O)[C@H](C(=O)O)c3ccsc3)C(=O)N2[C@H]1C(=O)O [Ticarcillin sodium],0.953 ± 0.36,1.01 ± 0.048,0.8,1.006 ± 0.0094
OC[C@H]1O[C@@H](Oc2ccc(O)cc2)[C@H](O)[C@@H](O)[C@@H]1O [Arbutin],0.869 ± 0.33,1.021 ± 0.0053,0.917,0.933 ± 0.018
Cc1cc(O)c(C(=O)N[C@@H](C(=O)N[C@@H]2C(=O)N3C(C(=O)O)=C(CSc4nnnn4C)CS[C@H]23)c2ccc(O)cc2)cn1 [Cefpiramide],1.22 ± 0.39,0.985 ± 0.089,0.833,0.9442 ± 0.0043
C[C@H](CS)C(=O)N1CCC[C@H]1C(=O)O [Captopril],1 ± 0.45,1.01 ± 0.042,1,1.02 ± 0.09
CN1CCCN(C(c2ccccc2)c2ccc(Cl)cc2)CC1 (configuration not stated) [Homochlorcyclizine dihydrochloride],1.08 ± 0.45,0.975 ± 0.015,1,1.013 ± 0.0017
CC[C@]12CCCN3CCc4c(n(c5ccccc45)C(=O)C1)[C@@H]32 [Eburnamonine (-)],1.19 ± 0.41,0.922 ± 0.059,1,1.03 ± 0.017
NC(=O)N/N=C/c1ccc([N+](=O)[O-])o1 [Nitrofural],0.881 ± 0.24,1.02 ± 0.047,1,0.982 ± 0.017

# — the supplement of paper PMC7366291
